Measurements: PubChem BioAssay (NCI)
This is part of a sample that, as a whole, favours compounds with a hit. Of some 83,000 tested, about 20% had one in any assay.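 Each cell line was grown in a 96-well plate and treated with one concentration of compound for 48 hours. Values below 10 were considered active.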 Activity calls are given as the source filed them.

Legend:
Experiment in all cases: NCI-60 one-dose screen, 48 h (100 = growth as untreated, 0 = no growth, -100 = all killed)
Details in all cases: 10 µM unless noted
HCT-15 colon = test system: HCT-15 colon
HT29 colon = test system: HT29 colon
SNB-75 CNS = test system: SNB-75 CNS
SNB-19 CNS = test system: SNB-19 CNS
U251 CNS = test system: U251 CNS
PC-3 prostate = test system: PC-3 prostate
SK-MEL-5 melanoma = test system: SK-MEL-5 melanoma
UACC-62 melanoma = test system: UACC-62 melanoma
LOX IMVI melanoma = test system: LOX IMVI melanoma
SK-MEL-28 melanoma = test system: SK-MEL-28 melanoma
SK-MEL-2 melanoma = test system: SK-MEL-2 melanoma
EKVX NSCLC = test system: EKVX NSCLC
SN12C renal = test system: SN12C renal
UO-31 renal = test system: UO-31 renal
TK-10 renal = test system: TK-10 renal
ACHN renal = test system: ACHN renal
CAKI-1 renal = test system: CAKI-1 renal
A498 renal = test system: A498 renal
CCRF-CEM leukemia = test system: CCRF-CEM leukemia
MOLT-4 leukemia = test system: MOLT-4 leukemia

Measured: growth

O=C(Cc1ccc(F)c(Cl)c1)Nc1cc(C2(C(F)(F)F)CC2)nn1CC1CCCCC1
inactive: SNB-19 CNS 14.7% | LOX IMVI melanoma 11.6% | SK-MEL-28 melanoma 19.7% | CCRF-CEM leukemia 20.1% | MOLT-4 leukemia 11.7%
active: HCT-15 colon 5.75% | HT29 colon 8.71% | SNB-75 CNS -8.19% | U251 CNS 1.68% | PC-3 prostate 0.348% | SK-MEL-5 melanoma -74.5% | UACC-62 melanoma 0.508% | SK-MEL-2 melanoma -48.8% | EKVX NSCLC 3.93% | SN12C renal 6.18% | UO-31 renal -3.33% | TK-10 renal 3.08% | ACHN renal -7.99% | CAKI-1 renal -14.3% | A498 renal -33.2%

c1ccc(Nc2cc(-c3cccnc3)[nH]n2)cc1
inactive: HCT-15 colon 101% | HT29 colon 100% | SNB-75 CNS 52.8% | SNB-19 CNS 77.9% | U251 CNS 84% | PC-3 prostate 102% | SK-MEL-5 melanoma 101% | UACC-62 melanoma 102% | LOX IMVI melanoma 103% | SK-MEL-28 melanoma 105% | SK-MEL-2 melanoma 112% | EKVX NSCLC 98.1% | SN12C renal 99.3% | UO-31 renal 80% | TK-10 renal 103% | ACHN renal 91.8% | CAKI-1 renal 90.1% | A498 renal 69% | CCRF-CEM leukemia 106% | MOLT-4 leukemia 93.6%

O=C(/C=C/c1sc(Cl)nc1Cl)c1ccc(Br)cc1
inactive: HCT-15 colon 32.4% | HT29 colon 91.2% | SNB-75 CNS 95% | SNB-19 CNS 90.6% | U251 CNS 60.1% | PC-3 prostate 95.5% | SK-MEL-5 melanoma 89.2% | UACC-62 melanoma 95.3% | SK-MEL-28 melanoma 100% | SK-MEL-2 melanoma 96.4% | EKVX NSCLC 96.5% | SN12C renal 41.7% | UO-31 renal 80.2% | TK-10 renal 92.3% | ACHN renal 75.6% | CAKI-1 renal 87.1% | A498 renal 92.2% | CCRF-CEM leukemia 29.9% | MOLT-4 leukemia 29.9%
active: LOX IMVI melanoma 5.31%

COc1ccc2nc(NCCCNCCO)c3sc4ccc(F)cc4c(=O)c3c2c1
active: HCT-15 colon -47.9% | HT29 colon -43.7% | U251 CNS -33.2% | LOX IMVI melanoma -97% | CAKI-1 renal 7.45% | CCRF-CEM leukemia -20.8% | MOLT-4 leukemia -10.4%
inactive: SNB-75 CNS 54.1% | SNB-19 CNS 61.5% | PC-3 prostate 38.9% | SK-MEL-5 melanoma 85% | UACC-62 melanoma 65.7% | SK-MEL-28 melanoma 68.9% | SK-MEL-2 melanoma 89% | EKVX NSCLC 61.1% | SN12C renal 58.6% | UO-31 renal 38.4% | TK-10 renal 69.3% | ACHN renal 39.5% | A498 renal 25.9%

O=c1[nH][n+](-c2ccc(Br)cc2)no1
inactive: HCT-15 colon 33.5% | HT29 colon 90% | SNB-75 CNS 77.1% | SNB-19 CNS 77.8% | U251 CNS 73.3% | PC-3 prostate 70.7% | SK-MEL-5 melanoma 57.8% | SK-MEL-28 melanoma 61.2% | SK-MEL-2 melanoma 55.8% | EKVX NSCLC 60.8% | SN12C renal 66.7% | UO-31 renal 22.7% | TK-10 renal 63.8% | ACHN renal 37.8% | CAKI-1 renal 18.5% | A498 renal 93.8% | CCRF-CEM leukemia 55.1% | MOLT-4 leukemia 41.5%
active: UACC-62 melanoma 9.27% | LOX IMVI melanoma 7.47%

O=c1c2cc(F)ccc2sc2c(N3CCCCC3)nc3ccccc3c12
inactive: HCT-15 colon 103% | HT29 colon 98% | SNB-75 CNS 90.2% | SNB-19 CNS 101% | U251 CNS 94.1% | PC-3 prostate 98.1% | SK-MEL-5 melanoma 97.8% | UACC-62 melanoma 96.1% | LOX IMVI melanoma 97.1% | SK-MEL-28 melanoma 109% | SK-MEL-2 melanoma 115% | EKVX NSCLC 103% | SN12C renal 99.1% | UO-31 renal 78.8% | TK-10 renal 109% | ACHN renal 102% | CAKI-1 renal 101% | A498 renal 64.6% | CCRF-CEM leukemia 110% | MOLT-4 leukemia 111%

CNc1nc2c(s1)C(c1cccc(F)c1)CC(=O)N2 (stereo not given)
inactive: HCT-15 colon 104% | HT29 colon 104% | SNB-75 CNS 76.8% | SNB-19 CNS 92.8% | U251 CNS 94.6% | PC-3 prostate 98.5% | SK-MEL-5 melanoma 101% | UACC-62 melanoma 92.3% | LOX IMVI melanoma 98.4% | SK-MEL-28 melanoma 103% | SK-MEL-2 melanoma 100% | EKVX NSCLC 103% | SN12C renal 95.2% | UO-31 renal 84.6% | TK-10 renal 105% | ACHN renal 88.4% | CAKI-1 renal 87.6% | A498 renal 69% | CCRF-CEM leukemia 104% | MOLT-4 leukemia 103%

C=C(C)C1CCC2(C)OC2C1 (stereo not given)
inactive: HCT-15 colon 112% | HT29 colon 109% | SNB-75 CNS 80.4% | SNB-19 CNS 110% | U251 CNS 118% | PC-3 prostate 109% | SK-MEL-5 melanoma 109% | UACC-62 melanoma 103% | LOX IMVI melanoma 108% | SK-MEL-28 melanoma 127% | SK-MEL-2 melanoma 111% | EKVX NSCLC 87.4% | SN12C renal 108% | UO-31 renal 115% | TK-10 renal 100% | ACHN renal 104% | CAKI-1 renal 81.2% | A498 renal 141% | CCRF-CEM leukemia 110% | MOLT-4 leukemia 90.7%

O=C(CSc1nc2ccccc2[nH]1)Nc1cccc(Cl)c1
inactive: HCT-15 colon 109% | HT29 colon 112% | SNB-75 CNS 81.6% | SNB-19 CNS 91.4% | U251 CNS 104% | PC-3 prostate 99.3% | SK-MEL-5 melanoma 104% | UACC-62 melanoma 87.6% | LOX IMVI melanoma 99.6% | SK-MEL-28 melanoma 106% | SK-MEL-2 melanoma 104% | EKVX NSCLC 94.7% | SN12C renal 93% | UO-31 renal 77.6% | TK-10 renal 109% | ACHN renal 99.2% | CAKI-1 renal 80.7% | A498 renal 73.3% | CCRF-CEM leukemia 104% | MOLT-4 leukemia 117%

c1ccc2cc(C[n+]3ccn(CCCCCCCCCCCCn4cc[n+](Cc5ccc6ccccc6c5)c4)c3)ccc2c1
inactive: HCT-15 colon 17.4% | UO-31 renal 24.2% | ACHN renal 10.5% | CAKI-1 renal 41.9%
active: HT29 colon -82.7% | SNB-75 CNS -96.2% | SNB-19 CNS -80.5% | U251 CNS -84.6% | PC-3 prostate -37.6% | SK-MEL-5 melanoma -93.5% | UACC-62 melanoma -81.7% | LOX IMVI melanoma -84.9% | SK-MEL-28 melanoma -72.3% | SK-MEL-2 melanoma -69.9% | EKVX NSCLC -62.6% | SN12C renal -76.4% | TK-10 renal -48.2% | A498 renal -32.6% | CCRF-CEM leukemia -68.3% | MOLT-4 leukemia -69.7%

O=c1c2cc(F)ccc2sc2c(NCCCNCCO)nc3ccc(F)cc3c12
inactive: HCT-15 colon 47.9% | SNB-75 CNS 54.2% | SNB-19 CNS 72.6% | U251 CNS 38.4% | PC-3 prostate 50.6% | SK-MEL-5 melanoma 80.7% | UACC-62 melanoma 88.6% | SK-MEL-28 melanoma 94% | SK-MEL-2 melanoma 97.3% | EKVX NSCLC 75.4% | SN12C renal 66.1% | UO-31 renal 31.1% | TK-10 renal 67.5% | ACHN renal 46.9% | CAKI-1 renal 27.1% | A498 renal 26.9% | CCRF-CEM leukemia 15.1% | MOLT-4 leukemia 18.8%
active: HT29 colon -0.699% | LOX IMVI melanoma -76.7%

O=C(CCc1nnc(-c2c(Cl)cccc2Cl)o1)c1nc2ccccc2[nH]1
active: HT29 colon 9.39%
inactive: HCT-15 colon 81.5% | SNB-75 CNS 63.4% | SNB-19 CNS 75.1% | U251 CNS 52.5% | PC-3 prostate 53.1% | SK-MEL-5 melanoma 67% | UACC-62 melanoma 42.3% | LOX IMVI melanoma 55.1% | SK-MEL-28 melanoma 82.7% | SK-MEL-2 melanoma 59.4% | EKVX NSCLC 61% | SN12C renal 61.2% | UO-31 renal 52.1% | TK-10 renal 64% | ACHN renal 81.3% | CAKI-1 renal 59.8% | A498 renal 58.4% | CCRF-CEM leukemia 47.3% | MOLT-4 leukemia 20.7%

Nc1nn(C(=O)Nc2ccc(Cc3ccccc3)cc2)c2ccc(Cl)cc12
inactive: HCT-15 colon 36.6% | HT29 colon 74% | SNB-75 CNS 122% | SNB-19 CNS 83.4% | U251 CNS 65.9% | PC-3 prostate 74.7% | SK-MEL-5 melanoma 35.9% | UACC-62 melanoma 13.3% | LOX IMVI melanoma 39% | SK-MEL-28 melanoma 106% | SK-MEL-2 melanoma 68.7% | EKVX NSCLC 70% | SN12C renal 64.2% | UO-31 renal 43.5% | TK-10 renal 79.7% | ACHN renal 39.9% | CAKI-1 renal 44% | A498 renal 106% | CCRF-CEM leukemia 74% | MOLT-4 leukemia 25.6%

Cc1c(C(=O)/C=C/Nc2c(Cl)cc(S(N)(=O)=O)cc2Cl)sc2nc3ccccc3n12
inactive: HCT-15 colon 105% | HT29 colon 108% | SNB-75 CNS 93.6% | SNB-19 CNS 99.3% | U251 CNS 107% | PC-3 prostate 104% | SK-MEL-5 melanoma 104% | UACC-62 melanoma 101% | LOX IMVI melanoma 97.3% | SK-MEL-28 melanoma 103% | SK-MEL-2 melanoma 109% | EKVX NSCLC 106% | SN12C renal 102% | UO-31 renal 89.2% | TK-10 renal 111% | ACHN renal 99% | CAKI-1 renal 98.5% | A498 renal 101% | CCRF-CEM leukemia 102% | MOLT-4 leukemia 106%

N#CC1=C(N)Oc2c(sc3c(Br)cccc23)C1c1ccc(Br)cc1 (stereo not given)
active: HT29 colon 1.76% | SK-MEL-2 melanoma 8.78% | MOLT-4 leukemia 7.14%
inactive: HCT-15 colon 22.4% | SNB-75 CNS 15% | SNB-19 CNS 52.6% | U251 CNS 14% | PC-3 prostate 15.3% | SK-MEL-5 melanoma 15.6% | UACC-62 melanoma 21.2% | LOX IMVI melanoma 21.6% | SK-MEL-28 melanoma 50.6% | EKVX NSCLC 45.6% | SN12C renal 25.8% | UO-31 renal 36.3% | TK-10 renal 54.6% | ACHN renal 56% | CAKI-1 renal 32.8% | A498 renal 23.9% | CCRF-CEM leukemia 10.1%

COc1cc(/C=C/c2ccccc2)cc(OC)c1
inactive: HCT-15 colon 91% | HT29 colon 90.4% | SNB-75 CNS 93.1% | SNB-19 CNS 98.7% | U251 CNS 84.1% | PC-3 prostate 94.6% | SK-MEL-5 melanoma 96.5% | UACC-62 melanoma 83.4% | LOX IMVI melanoma 84.8% | SK-MEL-28 melanoma 111% | SK-MEL-2 melanoma 93.7% | EKVX NSCLC 78.9% | SN12C renal 100% | UO-31 renal 80.1% | TK-10 renal 95.9% | ACHN renal 96.6% | CAKI-1 renal 81.3% | A498 renal 88.7% | CCRF-CEM leukemia 108% | MOLT-4 leukemia 89.3%
